Records with an inconclusive call do not appear. A call without a number means that no potency is given here. Calls of active or inactive are those of the source. Calls follow the shape of the dose curve; as a rule, active = well fitted inhibition curve with a large enough effect; inconclusive = small, poorly fitted or top-dose-only effect; inactive = no such curve, though single readings can be large or run the other way.

This test can be described thus: Confirmatory qHTS for Identification of Small Molecule Inhibitors of Huntingtin Promoter Activity. Also: nearly all actives have a fitted effect of over 65% in size. In short, it runs like this:
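HEK293 luciferase reporter cells, 2,500/well, cultured 24 h, then exposed to compounds at up to 57.5 uM final for 24 h at 37C. Firefly luciferase luminescence read; normalized to vehicle (0%) and zero RLU (-100%).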
Potency is read from the fitted curve at half-maximal effect.

Take `CC(=O)c1ccc(N2CCN(c3ncnc4c3cnn4-c3cc(Cl)ccc3C)CC2)cc1`: the Potency is 7.57 µM (active).

Consider `O=C(Nc1nc2cccc(-c3ccc(CN4CCS(=O)(=O)CC4)cc3)n2n1)C1CC1`, for which the Potency entry is “inactive”.

On to `Cc1cc(Nc2sc(C(=O)c3ccc(F)cc3)c(N)c2C(=O)Nc2ccc(F)cc2)ccc1Cl`, for which the Potency was 1.69 µM (active).

With `CCCCOC(=O)c1ccc(NC(=O)c2sc3nc(C)cc(C)c3c2N)cc1`, the Potency was 12 µM (active).

In the case of `O=C(CCCCCCC(=O)Nc1ccccc1)NO`, the Potency result is “inactive”.

Regarding `Cn1c(NCCN(CCO)CCCc2ccc([N+](=O)[O-])cc2)cc(=O)n(C)c1=O`, the Potency result was “inactive”.

Consider `CCCCC(=O)Nc1cccc(-c2nc3ccccc3s2)c1`, for which the Potency result is “inactive”.

On to `Cc1ccc(-n2ncc3c(N(C)Cc4ccccc4)ncnc32)cc1`, for which the Potency entry was “inactive”.

Take `CC(C)(C)C(=O)NCCc1nc2ccccc2n1CCCCOc1ccc(Cl)cc1`: the Potency was 26.9 µM (active).

`Cn1cc(CNCC2CCN(c3ncc(C(=O)NO)cn3)CC2)c2ccccc21`: the Potency entry is “inactive”.

`O=C(Cn1cc(SCc2ccccc2F)c2ccccc21)N1CCCC1`: the Potency entry was “inactive”.

For the molecule `COc1ccc(C(C)n2c(C)c3c(C)nnc(C)c3c2C)cc1` (stereo not given), the Potency entry was “inactive”.

As to `O=C(CSc1nccn1Cc1ccc(F)cc1)Nc1nc2ccccc2s1`, the Potency result is “inactive”.

With `CC=C1NC(=O)[C@H]2CSSCCC=C[C@H](CC(=O)N[C@H](C(C)C)C(=O)N2)OC(=O)[C@H](C(C)C)NC1=O`, the Potency entry is “inactive”.

With `COc1ccc2nc(N3CCN(C(=O)CS(=O)(=O)c4ccc(C)cc4)CC3)sc2c1`, the Potency entry was “inactive”.

As to `CCN(CCCNC(=O)CSc1cc(=O)n(CC)c2ccccc12)c1ccccc1`, the Potency result is “inactive”.

As to `CN(C)C(=O)COC(=O)Cc1ccc(OC(=O)c2ccc(N=C(N)N)cc2)cc1`, the Potency entry was “inactive”.

Take `Cc1[nH]c2ccccc2c1CCNCc1ccc(C=CC(=O)NO)cc1`: the Potency entry was “inactive”.

For the molecule `CCc1ccc2c(c1)-c1ccccc1S(=O)(=O)N2CC(=O)N1CCC(C)CC1`, the Potency result was “inactive”.

On to `CCS(=O)(=O)c1ncc(Cl)c(C(=O)N(Cc2ccccc2)c2ccc(OC)cc2)n1`, for which the Potency was 10.7 µM (active).

(Values after PubChem BioAssay AID1508621 (National Center for Advancing Translational Sciences (NCATS), 2021).)
